Source: the supplement of paper PMC7156485

system: HCC1569; experiment: cell number relative to DMSO (% of DMSO); higher = more cells (less growth inhibition / toxicity); details: concentration: 10 µM; 24 h
How it was run: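 Cell number or H1.0 nuclear intensity appears as percent of the plate control, based on the median of replicates. Measurements came from HCC1569 and TDF cells exposed in triplicate to compounds at 10 µM for 24 h at 37 °C, then imaged in six fields per well at ×10. Positional effects were smoothed out of HCC1569 values.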
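Also: TDF denotes transformed human dermal fibroblasts of mesenchymal origin.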

| Compound | cell number |
| --- | --- |
| NC(=O)c1cnccn1 [Pyrazinecarboxamide] | 102 |
| COc1ccc(-c2cc(C(O)C3CCCCN3)c3ccccc3n2)cc1.Cl.Cl (stereo unspecified) | 68.2 |
| O=S(=O)(NCc1ccccn1)c1ccc(Br)c2ccccc12 [4-bromo-N-(2-pyridinylmethyl)-1-naphthalenesulfonamide] | 99.1 |
| COc1cc(OC)cc(-c2cc3cnc(N)nc3nc2NC(=O)NC(C)(C)C)c1 | 84.2 |
| Br.C=CCN1CCc2c(cc(O)c(O)c2Br)C(c2ccccc2)C1 (stereo not drawn) [R(+)-6-Bromo-APB hydrobromide] | 89.1 |
| Nc1nc(OCc2cc(Br)cs2)c2[nH]cnc2n1 [6-[(4-bromo-2-thienyl)methoxy]-1H-purin-2-amine] | 101 |
| COC1C(OC(N)=O)C(O)C(Oc2ccc3c(O)c(NC(=O)c4ccc(O)c(CC=C(C)C)c4)c(=O)oc3c2C)OC1(C)C.[Na+] (stereo unspecified) [Novobiocin.Na] | 103 |
| CNC1C(OC2OC(CO)C(N)C(O)C2O)OC2CC(N)C(OC3C(N)CC(N)C(O)C3O)OC2C1O (stereo unspecified) [Apramycin] | 106 |
| CCc1nn(CCCN2CCN(c3cccc(Cl)c3)CC2)c(=O)n1CCOc1ccccc1 [Nefazodone] | 98.9 |
| COc1cc(NS(=O)(=O)c2ccc(N)cc2)nc(OC)n1 [Sulfadimethoxine] | 103 |
| O=C(Nc1cc(Cl)cc2c1[nH]c1cnccc12)c1cccnc1 [IKK Inhibitor X] | 98.7 |
